Experimental data: PubChem BioAssay AID1159580 (chemical genetic matrix, 2015)
The whole screen tested about 5,500 compounds, of which about 2,000 (36%) were called active. Another 18% or so got no clear call; they are omitted. Cut-off read from the data, not from the text of the source: active = normalized growth mostly below about 0.91 (no sharp cut-off); inconclusive = no clear call, values can overlap the other calls; inactive = mostly above about 0.92. Some of the results follow.

Test: chemical genetic growth profiling, strain panel (AID 1159580);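 note: tested at 20 µM; growth read once vehicle control cultures reached saturation at 30 °C; 1 = growth at the plate median or of vehicle wells; lower values mean less growth of the strain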
Details: S. cerevisiae deletion strains, growth OD
[1] = locus YAR019C, strain CDC15, stronger effect = lower value
[2] = locus YBL105C, strain PKC1, stronger effect = lower value
[3] = locus YBR135W, strain CKS1, stronger effect = lower value
[4] = locus YBR136W, strain MEC1, stronger effect = lower value
[5] = locus YBR160W, strain CDC28, stronger effect = lower value
[6] = locus YDL017W, strain CDC7, stronger effect = lower value
[7] = locus YDL028C, strain MPS1, stronger effect = lower value
[8] = locus YDL101C, strain DUN1, stronger effect = lower value
[9] = locus YDL108W, strain KIN28, stronger effect = lower value
[10] = locus YDL132W, strain cdc53, stronger effect = lower value
[11] = locus YDL214C, strain PRR2, stronger effect = lower value
[12] = locus YDR052C, strain DBF4, stronger effect = lower value
[13] = locus YDR054C, strain cdc34, stronger effect = lower value
[14] = locus YDR226W, strain ADK1, stronger effect = lower value
[15] = locus YDR477W, strain SNF1, stronger effect = lower value
[16] = locus YER123W, strain YCK3, stronger effect = lower value
[17] = locus YER133W, strain GLC7, stronger effect = lower value
[18] = locus YFL009W, strain cdc4, stronger effect = lower value
[19] = locus YFL029C, strain CAK1, stronger effect = lower value
[20] = locus YFR003C, strain YPI1, stronger effect = lower value
[21] = locus YFR019W, strain FAB1, stronger effect = lower value
[22] = locus YFR028C, strain CDC14, stronger effect = lower value
[23] = locus YGR040W, strain KSS1, stronger effect = lower value
[24] = locus YGR052W, strain FMP48, stronger effect = lower value
[25] = locus YGR092W, strain DBF2, stronger effect = lower value
[26] = locus YHR030C, strain SLT2, stronger effect = lower value
[27] = locus YHR079C, strain IRE1, stronger effect = lower value
[28] = locus YHR082C, strain KSP1, stronger effect = lower value
[29] = locus YHR205W, strain SCH9, stronger effect = lower value
[30] = locus YIL147C, strain SLN1, stronger effect = lower value
[31] = locus YJL095W, strain BCK1, stronger effect = lower value
[32] = locus YJL128C, strain PBS2, stronger effect = lower value
[33] = locus YJL157C, strain FAR1, stronger effect = lower value
[34] = locus YJR016C, strain ILV3, stronger effect = lower value
[35] = locus YJR066W, strain TOR1 (second series), stronger effect = lower value
[36] = locus YJR066W, strain TOR1, stronger effect = lower value
[37] = locus YKL048C, strain ELM1, stronger effect = lower value
[38] = locus YKL067W, strain YNK1, stronger effect = lower value
[39] = locus YKL101W, strain HSL1, stronger effect = lower value
[40] = locus YKL193C, strain SDS22, stronger effect = lower value
[41] = locus YKL203C, strain TOR2, stronger effect = lower value
[42] = locus YLR113W, strain HOG1, stronger effect = lower value
[43] = locus YLR133W, strain CKI1, stronger effect = lower value
[44] = locus YLR403W, strain SFP1, stronger effect = lower value
[45] = locus YML070W, strain DAK1, stronger effect = lower value
[46] = locus YMR001C, strain CDC5, stronger effect = lower value
[47] = locus YMR205C, strain PFK2 (second series), stronger effect = lower value
[48] = locus YMR277W, strain FCP1, stronger effect = lower value
[49] = locus YNL006W, strain LST8, stronger effect = lower value
[50] = locus YNL020C, strain ARK1, stronger effect = lower value
[51] = locus YNL161W, strain CBK1, stronger effect = lower value
[52] = locus YNL183C, strain NPR1, stronger effect = lower value
[53] = locus YNL207W, strain RIO2, stronger effect = lower value
[54] = locus YNL222W, strain SSU72, stronger effect = lower value
[55] = locus YNL307C, strain MCK1 (second series), stronger effect = lower value
[56] = locus YOL078W, strain AVO1, stronger effect = lower value
[57] = locus YOL136C, strain PFK27, stronger effect = lower value
[58] = locus YOR061W, strain CKA2, stronger effect = lower value
[59] = locus YOR119C, strain RIO1, stronger effect = lower value
[60] = locus YOR231W, strain MKK1, stronger effect = lower value
[61] = locus YOR329C, strain SCD5, stronger effect = lower value
[62] = locus YPL031C, strain PHO85, stronger effect = lower value
[63] = locus YPL153C, strain RAD53, stronger effect = lower value
[64] = locus YPL204W, strain HRR25, stronger effect = lower value
[65] = locus YPL209C, strain IPL1, stronger effect = lower value
[66] = locus YPL256C, strain CLN2, stronger effect = lower value
[67] = locus YPR025C, strain CCL1, stronger effect = lower value
[68] = locus YPR106W, strain ISR1, stronger effect = lower value
[69] = locus YPR111W, strain DBF20, stronger effect = lower value
[70] = strain NNK1, stronger effect = lower value
[71] = strain TSCII, stronger effect = lower value

Measured: normalized growth

CSc1sc(C(=O)Sc2ccccc2)cc1S(=O)(=O)C(C)C
inactive: [1] 0.994 | [2] 0.997 | [3] 0.995 | [4] 0.991 | [5] 1 | [6] 0.995 | [7] 0.996 | [8] 1 | [9] 0.999 | [10] 0.983 | [11] 0.962 | [12] 0.993 | [13] 0.976 | [14] 1 | [15] 0.966 | [16] 0.902 | [17] 0.958 | [18] 0.979 | [19] 0.983 | [20] 0.994 | [21] 0.987 | [22] 0.992 | [23] 0.956 | [24] 0.927 | [25] 0.95 | [26] 0.997 | [27] 1 | [28] 0.988 | [29] 0.911 | [30] 0.99 | [31] 0.937 | [32] 0.937 | [33] 0.941 | [34] 0.988 | [35] 0.971 | [36] 1 | [37] 0.953 | [38] 0.961 | [39] 0.94 | [40] 0.992 | [41] 1.02 | [43] 0.955 | [44] 0.945 | [45] 0.93 | [46] 0.985 | [47] 0.966 | [48] 0.979 | [49] 0.997 | [50] 0.961 | [51] 0.993 | [52] 0.941 | [53] 0.974 | [54] 0.997 | [55] 0.946 | [56] 0.975 | [57] 0.929 | [58] 0.95 | [59] 1 | [60] 0.921 | [61] 0.994 | [62] 0.972 | [63] 0.988 | [64] 0.948 | [65] 0.994 | [66] 0.969 | [67] 0.996 | [68] 0.997 | [69] 0.979 | [70] 0.977 | [71] 0.98
active: [42] 0.688

Cc1c(C)c(C)c(C(=O)c2ccc(N=Cc3cc(Cl)cc(Cl)c3O)cc2)c(C)c1C
inactive: [1] 0.929 | [2] 0.934 | [3] 0.94 | [4] 0.925 | [5] 0.944 | [6] 0.926 | [7] 0.941 | [8] 0.949 | [9] 0.944 | [10] 0.926 | [13] 0.918 | [14] 0.923 | [18] 0.922 | [19] 0.932 | [20] 0.922 | [22] 0.941 | [24] 0.605 | [28] 0.631 | [30] 0.926 | [32] 0.927 | [34] 0.944 | [39] 0.735 | [40] 0.93 | [46] 0.938 | [48] 0.929 | [49] 0.938 | [51] 0.925 | [52] 0.655 | [53] 0.937 | [54] 0.94 | [56] 0.94 | [61] 0.921 | [65] 0.925 | [67] 0.937 | [68] 0.938 | [69] 0.941 | [70] 0.939 | [71] 0.925
active: [11] 0.681 | [12] 0.904 | [15] 0.573 | [16] 0.464 | [17] 0.527 | [21] 0.625 | [23] 0.63 | [25] 0.239 | [26] 0.262 | [27] 0.338 | [29] 0.509 | [31] 0.233 | [33] 0.503 | [35] 0.6 | [36] 0.458 | [37] 0.55 | [38] 0.663 | [41] 0.662 | [42] 0.585 | [43] 0.523 | [44] 0.459 | [45] 0.502 | [47] 0.645 | [50] 0.469 | [55] 0.503 | [57] 0.382 | [58] 0.493 | [59] 0.663 | [60] 0.446 | [62] 0.583 | [63] 0.504 | [64] 0.483 | [66] 0.403
